Reference: PubChem BioAssay AID588342 (National Center for Advancing Translational Sciences (NCATS), 2011)
Among all 360,000 compounds or so, about 25,000 (6.9%) were called active. Roughly 9% stayed inconclusive and do not appear here. Calls follow the shape of the dose curve; as a rule, active = well fitted inhibition curve with a large enough effect; inconclusive = small, poorly fitted or top-dose-only effect; inactive = flat fitted curve, though single readings scatter. The list comes from a sample in which actives are over-represented; it also holds similar structures and randomly drawn compounds. Where a call stands in place of a potency, no number is given.

Each compound was assayed against Luciferin 4-monooxygenase (Photinus pyralis) (UniProt P08659) (assay: qHTS profiling assay for firefly luciferase inhibitor/activator using purifed enzyme and Km concentrations of substrates (counterscreen for miR-21 project)). Conditions: purified FLuc, luminescence inhibition; series mostly up to 57.5 µM.
Chain of Luciferin 4-monooxygenase (Photinus pyralis) (P08659 whole entry, looked up): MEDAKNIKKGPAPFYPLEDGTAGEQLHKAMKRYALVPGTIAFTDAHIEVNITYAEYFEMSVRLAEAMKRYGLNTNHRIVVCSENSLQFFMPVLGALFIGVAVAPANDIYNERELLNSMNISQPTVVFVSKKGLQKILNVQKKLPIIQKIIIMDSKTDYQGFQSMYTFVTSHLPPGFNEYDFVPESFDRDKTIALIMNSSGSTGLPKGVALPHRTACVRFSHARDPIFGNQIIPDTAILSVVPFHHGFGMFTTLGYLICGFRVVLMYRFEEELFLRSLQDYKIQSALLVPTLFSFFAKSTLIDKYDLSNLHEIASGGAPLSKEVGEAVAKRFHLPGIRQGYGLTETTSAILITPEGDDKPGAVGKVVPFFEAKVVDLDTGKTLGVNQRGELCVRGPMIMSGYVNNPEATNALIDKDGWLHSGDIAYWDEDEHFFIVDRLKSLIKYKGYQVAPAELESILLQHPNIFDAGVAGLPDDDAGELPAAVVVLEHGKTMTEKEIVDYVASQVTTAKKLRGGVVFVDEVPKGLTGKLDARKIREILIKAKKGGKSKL
Summary of the method: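 Biochemical qHTS of compounds, final roughly 60 µM downward over six points, against 10 nM purified firefly luciferase using Km concentrations of substrates (10 uM D-luciferin, 10 uM ATP) in Tris acetate pH 7.5 buffer; luminescence output.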
Also: nearly all actives have a fitted effect of over 55% in size.
Potency is read from the fitted curve at half-maximal effect.

Row | Structure (SMILES) | Potency
1 | CCn1c(SCC(=O)N(C)C2CCS(=O)(=O)C2)nnc1-c1cccs1 (stereo unspecified) | inactive
2 | CCCCN(C(=O)C1CCC1)c1c(N)n(Cc2ccccc2)c(=O)[nH]c1=O | inactive
3 | COc1cc(C(=O)NCC(c2ccco2)N2CCCC2)ccc1OCc1ccccc1 (stereo unspecified) | inactive
4 | COCCn1c(SCC(=O)Nc2ccc3c(c2)CCC3)nc2ccccc2c1=O | inactive
5 | CCOc1ccc(C(=O)Nc2cccc(SC)c2)cc1 | 6.01 µM (active)
6 | O=C(CNC(=O)c1ccc(Br)o1)Nc1ccccc1 | inactive
7 | O=C(Nc1nc2c(s1)CCCC2)c1ccccc1F | 0.338 µM (active)
8 | COc1ccc(S(=O)(=O)NCCSc2nnnn2-c2ccccc2)cc1 | inactive
9 | COc1cc(C(=O)OC2CCOC2=O)c([N+](=O)[O-])cc1OC (stereo unspecified) | inactive
10 | CC(C)NC(=O)c1nn(-c2ccccc2F)nc1CO | inactive
11 | CC(C)c1ccc(NC(=O)CN(C)S(=O)(=O)c2ccc3c(c2)c(=O)n(C)c(=O)n3C)cc1 | inactive
12 | CC(=O)c1ccccc1NC(=O)C1CC(=O)N(c2ccc3c(c2)OCCO3)C1 (stereo unspecified) | inactive
13 | c1ccc(-n2nc3ccccc3n2)cc1 | 19 µM (active)
14 | COc1c(Cl)cc(Cl)cc1C(=O)Nc1cccc2cccnc12 | inactive
15 | COc1cc2nc(SCC(=O)Nc3ccccc3F)n3nc(-c4ccccc4)nc3c2cc1OC | inactive
16 | OCC[C@H]1C[C@@H](O)[C@H](O)[C@@]2(OCCc3ccccc32)O1 | inactive
17 | CC1Cc2cc(S(=O)(=O)CCC(=O)Nc3ccc(F)c(Cl)c3)ccc2N1C(=O)C1CC1 (stereo unspecified) | inactive
18 | CC(Sc1nncn1C)C(=O)Nc1ccccc1-c1ccccc1 (stereo unspecified) | inactive
19 | O=c1c2c(nc3n1CCCCC3)sc1c(O)cccc12 | 4.26 µM (active)
20 | CCOc1ccccc1NC(=O)Cn1ncc2ccc([N+](=O)[O-])cc21 | inactive
21 | CN1CCN(S(=O)(=O)c2ccc(N3CCN(c4ccccc4O)CC3)c([N+](=O)[O-])c2)CC1 | inactive
22 | CC(=O)Nc1ccc(NC(=O)c2ccc3c(c2)C(=O)N(c2ccccc2C)C3=O)cc1 | inactive

Row | Structure (SMILES) | Potency
23 | CN(C)CCn1c2c(c(SCC(=O)NCc3ccccc3)nc1=O)CCC2 | inactive
24 | COc1ccc(CCNC(=O)CCCCn2c(=O)c3ccccc3n(Cc3ccccc3)c2=O)cc1OC | inactive
25 | CCOC(=O)C1C(=O)NC(N2CCN(c3ccccc3)CC2)=NC1c1ccco1 (stereo unspecified) | inactive
26 | Cc1cc(C(F)(F)F)n2ncc(-c3ccccc3)c2n1 | inactive
27 | Cc1ccc(C(=O)CSc2nc3ccccc3c(=O)n2N)o1 | 12 µM (active)
28 | Oc1ccc(-c2cccc(-c3ccc(O)cc3)c2)cc1 | 16.9 µM (active)
29 | CC(C)CC(=O)N1CCN(Cc2ccccc2Br)CC1 | inactive
30 | CCc1ccc(NC(=O)Nc2ccncc2)cc1 | 9.53 µM (active)
31 | N#C/C(=C(/O)Cc1cccc2ccccc12)c1nc2ccccc2s1 | inactive
32 | COc1ccc(C(=O)NCc2cn3ccccc3n2)cc1 | inactive
33 | Cc1ccc(-c2nn(CCC(=O)Nc3ccc(OC(F)(F)F)cc3)c(=O)c3ccccc23)cc1 | inactive
34 | Cc1ccc(-c2nc3cccc(C)n3c2Nc2ccc3c(c2)OCCO3)cc1 | inactive
35 | O=C(O)CCn1c(Cc2ccccc2)nc2ccccc21 | inactive
36 | CCc1ccc(NC(=O)N2CCN(C(=O)c3nsc4ccccc34)CC2)cc1 | inactive
37 | Cc1ccc(NC(=O)CSCC(=O)NC2CCCCC2)cc1 | inactive
38 | COc1ccccc1N1CCN(C(CNC(=O)C(=O)NCc2ccc(C)cc2)c2cccnc2)CC1 (stereo unspecified) | inactive
39 | CCOC(=O)c1c(C)oc2nc(C)nc(N(CC(C)C)CC(C)C)c12 | inactive
40 | O=C(COc1ccccc1)NCc1ccc2c(c1)CCN2C(=O)c1ccc(F)cc1 | inactive
41 | CCN(CC)c1ccc(NC(=O)CN2CCN(CC(=O)Nc3ccc(Cl)cc3)CC2)cc1 | inactive
42 | Cc1ccc(-n2c(SCC(=O)NCc3ccc4c(c3)OCO4)nnc2-c2cccnc2)c(C)c1 | inactive
43 | COc1ccccc1CNC(=O)CCCCn1c(=O)c2ccccc2n(CC(=O)Nc2cc(Cl)ccc2C)c1=O | inactive
44 | COc1cc(/C=C(/NC(=O)c2ccc(Cl)cc2Cl)C(=O)O)cc(OC)c1OC | inactive

Row | Structure (SMILES) | Potency
45 | COc1ccc(C2=NN(c3nc4ccccc4s3)C(=O)C2)cc1 | 9.53 µM (active)
46 | CCOc1ccc(S(=O)(=O)Nc2ccc3oc4c(c3c2)CC(C)CC4)cc1 (stereo unspecified) | inactive
47 | COc1c(C=O)c(CCN(C)C(=O)c2ccc(F)cc2)cc2c1OCO2 | inactive
48 | CCOc1ccc(C(=O)NCC(=O)N2CCN(c3ccc(C(F)(F)F)cn3)CC2)cc1 | inactive
49 | Cc1ccc(Cn2c(=O)n(CCCC(=O)NCc3ccccc3Cl)c(=O)c3ccccc32)cc1 | inactive
50 | Cc1cc(C)cc(NC(=O)Cn2nc(N3CCN(c4ccccc4)CC3)ccc2=O)c1 | inactive
51 | Cc1cnc(NC(=O)c2ccc(Cl)nc2)s1 | 12 µM (active)
52 | Cc1ccc(Cl)cc1N(C)C(=O)Cn1nc(Cc2cccnc2)c2ccccc2c1=O | inactive
53 | Cc1cccnc1CCNC(=O)C1CCC(=O)N(Cc2cccc(F)c2)C1 (stereo unspecified) | inactive
54 | CC(=O)NC(=S)Nc1ccc(NC(=O)c2cccnc2)cc1 | inactive
55 | CCOC(=O)c1c(NC(=O)c2cc(-c3ccc(Cl)cc3)on2)sc2c1CCCC2 | inactive
56 | Cc1c(CC(=O)NCCCCCC(=O)O)c(=O)oc2cc3occ(-c4ccccc4)c3cc12 | 19 µM (active)
57 | Cc1cccn2c(=O)c3cc(C(=O)NC(C)c4ccccc4)c(=N)n(CCCO)c3nc12 (stereo unspecified) | inactive
58 | COc1ccc(NC(=O)CN(C)C(=O)Cc2coc3cc(C)c(C)cc23)cc1 | inactive
59 | COc1ccc(-n2ncc3c(SCC(=O)NNC(C)=O)ncnc32)cc1 | 16.9 µM (active)
60 | Nc1nnnn1CC(=O)N/N=C/c1ccc(-c2cccc(Cl)c2)o1 | inactive
61 | CCCNS(=O)(=O)c1ccc(CCC(=O)NCc2cccnc2)cc1 | inactive
62 | COc1cc(NC(=O)CSc2nc3nc(C)c(Cc4ccc(C)cc4)c(C)n3n2)cc(OC)c1OC | inactive
63 | COc1ccc(CC(=O)Nc2nc(-c3ccc(F)c(F)c3)cs2)cc1OC | inactive
64 | CCCCCN1CC(O)=C(c2nc(-c3ccc(Cl)cc3)cs2)C1=N | inactive
65 | O=C(O)C1=NN(c2c(F)c(F)cc(F)c2F)C(=O)CC1 | inactive
66 | COc1cccc(CN2CCc3nc(SCC(=O)Nc4ccccc4)[nH]c(=O)c3C2)c1 | inactive

Row | Structure (SMILES) | Potency
67 | O=C(NCCS(=O)(=O)N1CCN(c2ccc(F)cc2)CC1)c1ccccc1Br | inactive
68 | COc1ccc(CCc2nc(-c3cccs3)no2)cc1 | 19 µM (active)
69 | O=C(CCNS(=O)(=O)c1ccccc1)NCCCc1ccccc1 | inactive
70 | Nc1c(Cl)cc(-c2csc(N3CCCC3c3nc4cc(Cl)c(Cl)cc4n3CCOCCO)n2)cc1Cl (stereo unspecified) | inactive
71 | Cc1c(NC(=O)C(C)OC(=O)c2cc3c4ccccc4n(C)c3s2)c(=O)n(-c2ccccc2)n1C (stereo unspecified) | inactive
72 | O=C(COC(=O)c1cc(S(=O)(=O)N2CCOCC2)ccc1Cl)NCCc1ccccc1 | inactive
73 | OC(c1nc2ccc(F)cc2[nH]1)C(O)c1nc2ccc(F)cc2[nH]1 (stereo unspecified) | inactive
74 | CCOC(=O)C1CCN(c2ncnc3c2c(-c2ccccc2)cn3-c2ccc(C)cc2)CC1 | inactive
75 | CN(C)c1ccc(/C=C/C(=O)c2ccc(O)cc2)cc1[N+](=O)[O-] | 12 µM (active)
76 | COc1ccc(C(=O)NC(C)CCc2ccccc2)c(OC)c1 (stereo unspecified) | inactive
77 | CCCCOc1ccc(-c2ncc(C(=O)OCC)c(N)n2)cc1 | 2.69 µM (active)
78 | CCOC(=O)C1CCC(CN(Cc2ccc(OC)cc2)S(=O)(=O)c2ccc(F)c(C(=O)Nc3cc(C)ccc3C)c2)CC1 (stereo unspecified) | inactive
79 | COc1ccc(-c2nc3sc(CCNS(=O)(=O)c4ccc(F)c(C)c4)c(C)n3n2)cc1 | inactive
80 | O=C(NCc1ccc(F)cc1)c1ccc(Cn2c(SCc3ccc(F)cc3)nc3cccnc32)cc1 | 4.78 µM (active)
81 | CC(=O)Nc1ccc(NC(=O)COc2ccc(-c3ccccc3)cc2)cc1 | inactive
82 | COC(=O)c1ccc(NC(=O)c2cccc3c2C(=O)N(C2CCCCC2)C3)cc1 | inactive
83 | Cc1ccc(-c2nn(-c3ccccc3)cc2C(=O)NCCCN2CCCC2=O)cc1 | 21.3 µM (active)
84 | Cc1ccc2nc(-c3ccccc3)cc(C(=O)O)c2c1 | 12 µM (active)
85 | CCNC(=O)CCc1nc(-c2ccc(C(C)(C)C)cc2)no1 | 4.78 µM (active)
86 | CCN(CCCNC(=O)CSc1cc(=O)n(C)c2cc(Cl)ccc12)c1cccc(C)c1 | inactive
87 | COc1ccc(NC(=O)CN(C)C(=O)c2ccc(COc3ccccc3)o2)cc1 | inactive
88 | COc1ccc(OC)c(NC(=O)c2sc3nc(C)cc(C)c3c2N)c1 | inactive

Row | Structure (SMILES) | Potency
89 | Oc1c(CN2CCCC2)cc(COCc2ccccc2)c2cccnc12 | inactive
90 | O=[N+]([O-])c1ccc(N/N=C/c2ccccc2)cc1 | 19 µM (active)
91 | CCOC(=O)c1ccc(CN(Cc2ccccc2)S(=O)(=O)c2ccc(Cl)cc2)cc1 | inactive
92 | Cc1nc2ccccc2n1CC(=O)N/N=C/c1cccs1 | inactive
93 | COc1cc(SC)ccc1C(=O)NCCOc1ccccc1Cl | 6.01 µM (active)
94 | CCOc1cc(C(=S)N2CCOCC2)ccc1O | inactive
95 | COc1ccccc1C(=O)NC(=S)Nc1ccccc1N1CCCCC1 | inactive
96 | CC1(c2nnc(Cc3ccccc3)o2)CC(c2ccccc2F)=NO1 (stereo unspecified) | inactive
97 | Cn1nc(C(=O)OCC(=O)N(Cc2ccccc2)C(C)(C)C)c2ccccc2c1=O | inactive
98 | COc1cc(/C=N/NC(=O)c2cccnc2)ccc1OC(=O)c1cccc(Br)c1 | inactive
99 | Fc1ccc(-c2csc(-c3ccc(C4SCCS4)cc3)n2)cc1F | 10.7 µM (active)
100 | COC(=O)c1ccc(COC(=O)CNC(=O)c2cccc(OC)c2)o1 | inactive
101 | CCOc1ccccc1C(=O)Nc1ccc(S(=O)(=O)N2CCCCC2c2cccnc2)cc1 (stereo unspecified) | inactive
102 | COc1ccc(C(C(O)C(=O)c2c[nH]c3ccccc23)N2CCN(c3ccccc3)CC2)cc1 (stereo unspecified) | inactive
103 | Cc1ccc(-c2nc(S(=O)(=O)c3ccc(C)cc3)c(N3CCCCCC3)o2)cc1 | inactive
104 | CN(C)S(=O)(=O)c1cccc(NC(=S)N/N=C/C(=O)c2ccccc2)c1 | inactive
105 | COc1ccc(OC)c(Nc2nc3ccccc3n3cnnc23)c1 | inactive
106 | O=C(c1ccc(Cl)c(S(=O)(=O)N2CCCCC2)c1)N1CCCCCC1 | inactive
